Assay results as given in PubChem BioAssay (NCI).
Compounds without any hit were thinned out: in the full panel of roughly 79,000, 15% have a hit. Calls of active or inactive are those of the source. No stated cut-off is given here; in the data, active means growth inhibition above about 70%; inactive means the rest.

test: NCI Yeast Anticancer Drug Screen. Data for the mec2-1 strain (AID 157); settings: S. cerevisiae mec2-1 strain, at 50.0 µM (retest, dose inferred, filed as 5.0), stronger effect = higher value
Method in brief: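 Each compound was tested on mec2-1 yeast, a strain altered in DNA damage repair or cell cycle control. Growth inhibition is reported relative to vehicle.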

Structure (SMILES)	growth inhibition
O=C1C(=O)C(CCCO)(CCCO)CCCCCCCCC1(CCCO)CCCO	-11% (inactive)
CC(C)(C)C(=O)CC(=O)C(F)(F)C(F)(F)C(F)(F)F.CC(C)(C)C(=O)CC(=O)C(F)(F)C(F)(F)C(F)(F)F.CC(C)(C)C(=O)CC(=O)C(F)(F)C(F)(F)C(F)(F)F.[Er]	9% (inactive)
CCCCC(CC)COC(=O)c1cc2ccccc2oc1=O (stereo not given)	13% (inactive)
Nc1ccc(-c2nc3ccccc3s2)cc1I	74% (active)
CN1CCC(CCC(=O)OC(C)(C)C)(CN2c3ccccc3Sc3ccccc32)C1 (stereo not given)	96% (active)
COc1cc(C(=O)C=[N+]=[N-])c([N+](=O)[O-])c(OC)c1OC	91% (active)
COc1ccc(-n2cc(-c3ccc(Cl)cc3)c3c(N)ncnc32)cc1	99% (active)
COc1ccccc1/C=C1\SC(=S)N(/C=C2\C(=O)Oc3ccccc3C2=O)C1=O	27% (inactive)
F[Si](c1ccccc1)(c1ccccc1)c1ccccc1	87% (active)
Cc1c2ccnc(-c3ccc(F)cc3)c2cc2c1[nH]c1ccccc12	15% (inactive)
CCN(CC)CCNc1c(OC)cc(C)c2sc3ccccc3c(=O)c12	-1% (inactive)
O=c1cccc(C2CCc3cc(O)ccc3C2)[nH]1 (stereo not given)	1% (inactive)
O/N=C1\c2ccccc2-c2ccc(Cl)cc21	34% (inactive)
CCCCN(CCCC)CC(O)c1cc(-c2ccc(Cl)cc2)nc2c(Cl)cccc12 (stereo not given)	1% (inactive)
CN(C)c1ccc(-c2c(C#N)c(S)n(NS(=O)(=O)c3ccccc3)c(=O)c2C#N)cc1	95% (active)
Clc1ccc2ns[s+]c2c1	93% (active)
COc1ccc2c(c1)CC/C(=C\c1ccc(OCCN(C)C)cc1)C2=O	15% (inactive)
CCCCOC(=O)c1cnc[nH]c1=O	3% (inactive)
COC(=O)c1c(C)cccc1C1CN=NC12Cc1ccc(C)c(C)c1C2=O (stereo not given)	47% (inactive)
CC1CCN(CCOC(=O)C(c2ccccc2)C2C=CCCC2)C1 (stereo not given)	37% (inactive)

Structure (SMILES)	growth inhibition
CNCC(OB(c1ccccc1)c1ccccc1)c1ccccc1 (stereo not given)	99% (active)
O=C1CCC(Cc2ccc(C(F)(F)F)cc2)C(=O)N1 (stereo not given)	3% (inactive)
CC(C)(Br)C(Br)C(=O)C(Br)C(C)(C)Br (stereo not given)	26% (inactive)
CCCCCCCCN(CCCCCCCC)CC(O)c1cc2c(c3ccccc13)CCCC2 (stereo not given)	96% (active)
Brc1ccc(CCNCCN2CCCCC2)cc1	68% (inactive)
CC(C)=NNc1ncnc2nc[nH]c12	-11% (inactive)
CC1=C/C(=C\c2ccc([N+](=O)[O-])o2)C(=O)O1	99% (active)
CCOC(=O)C(=O)Nc1nc2c(s1)C(=O)c1ccccc1C2=O	98% (active)
CC1CC2(C)ON=C(c3ccccc3)N2c2ccccc2S1 (stereo not given)	93% (active)
N#CC(CC(Br)CBr)(c1ccccc1)c1ccccc1 (stereo not given)	24% (inactive)
Oc1ccc(-c2ccccc2)cc1Cl	99% (active)
C=CCSc1nc2ccccc2c(=O)n1Cc1ccco1	36% (inactive)
CCOC(=O)c1ccc(O)c(OC)c1	3% (inactive)
O=C(COc1ccc2ccccc2c1)NC1c2ccccc2Oc2ccccc21	97% (active)
O=S(=O)(c1ccccc1)n1cc(C[P+](c2ccccc2)(c2ccccc2)c2ccccc2)c2ccccc21	99% (active)
CC/C(=N\O)c1ccc2cc(Br)c3ccccc3c2c1	89% (active)
CCOC(=O)C(C)(C)Oc1ccc2c(=O)cc(-c3ccccc3)oc2c1	96% (active)
CC(O)c1c2ccccc2cc2ccccc12 (stereo not given)	58% (inactive)
CC(=O)OC1CCC2(C)C(CCC3C4=CCC(C5COC(=O)C5)C4(C)CCC32)C1 (stereo not given)	94% (active)
NC(C(=O)O)C1=CCCCCC1 (stereo not given)	66% (inactive)

same assay, conditions: S. cerevisiae mec2-1 strain, at 50.0 µM, stronger effect = higher value

Structure (SMILES)	growth inhibition
O=C1C(=O)C(CCCO)(CCCO)CCCCCCCCC1(CCCO)CCCO	-35.1% (inactive)
CC(C)(C)C(=O)CC(=O)C(F)(F)C(F)(F)C(F)(F)F.CC(C)(C)C(=O)CC(=O)C(F)(F)C(F)(F)C(F)(F)F.CC(C)(C)C(=O)CC(=O)C(F)(F)C(F)(F)C(F)(F)F.[Er]	91% (active)
CCCCC(CC)COC(=O)c1cc2ccccc2oc1=O (stereo not given)	61.8% (inactive)
Nc1ccc(-c2nc3ccccc3s2)cc1I	89.1% (active)
CN1CCC(CCC(=O)OC(C)(C)C)(CN2c3ccccc3Sc3ccccc32)C1 (stereo not given)	99.8% (active)
COc1cc(C(=O)C=[N+]=[N-])c([N+](=O)[O-])c(OC)c1OC	90.8% (active)
COc1ccc(-n2cc(-c3ccc(Cl)cc3)c3c(N)ncnc32)cc1	94.6% (active)
COc1ccccc1/C=C1\SC(=S)N(/C=C2\C(=O)Oc3ccccc3C2=O)C1=O	18.6% (inactive)
F[Si](c1ccccc1)(c1ccccc1)c1ccccc1	25.3% (inactive)
Cc1c2ccnc(-c3ccc(F)cc3)c2cc2c1[nH]c1ccccc12	-14.4% (inactive)
CCN(CC)CCNc1c(OC)cc(C)c2sc3ccccc3c(=O)c12	39.5% (inactive)
O=c1cccc(C2CCc3cc(O)ccc3C2)[nH]1 (stereo not given)	3.35% (inactive)
O/N=C1\c2ccccc2-c2ccc(Cl)cc21	50.5% (inactive)
CCCCN(CCCC)CC(O)c1cc(-c2ccc(Cl)cc2)nc2c(Cl)cccc12 (stereo not given)	99.5% (active)
CN(C)c1ccc(-c2c(C#N)c(S)n(NS(=O)(=O)c3ccccc3)c(=O)c2C#N)cc1	75.3% (active)
Clc1ccc2ns[s+]c2c1	48.1% (inactive)
COc1ccc2c(c1)CC/C(=C\c1ccc(OCCN(C)C)cc1)C2=O	48.8% (inactive)
CCCCOC(=O)c1cnc[nH]c1=O	-2.65% (inactive)
COC(=O)c1c(C)cccc1C1CN=NC12Cc1ccc(C)c(C)c1C2=O (stereo not given)	43.2% (inactive)
CC1CCN(CCOC(=O)C(c2ccccc2)C2C=CCCC2)C1 (stereo not given)	16.9% (inactive)

Structure (SMILES)	growth inhibition
CNCC(OB(c1ccccc1)c1ccccc1)c1ccccc1 (stereo not given)	-5.2% (inactive)
O=C1CCC(Cc2ccc(C(F)(F)F)cc2)C(=O)N1 (stereo not given)	22.1% (inactive)
CC(C)(Br)C(Br)C(=O)C(Br)C(C)(C)Br (stereo not given)	48.6% (inactive)
CCCCCCCCN(CCCCCCCC)CC(O)c1cc2c(c3ccccc13)CCCC2 (stereo not given)	99.4% (active)
Brc1ccc(CCNCCN2CCCCC2)cc1	21% (inactive)
CC(C)=NNc1ncnc2nc[nH]c12	19.1% (inactive)
CC1=C/C(=C\c2ccc([N+](=O)[O-])o2)C(=O)O1	99.5% (active)
CCOC(=O)C(=O)Nc1nc2c(s1)C(=O)c1ccccc1C2=O	95.8% (active)
CC1CC2(C)ON=C(c3ccccc3)N2c2ccccc2S1 (stereo not given)	90% (active)
N#CC(CC(Br)CBr)(c1ccccc1)c1ccccc1 (stereo not given)	40.1% (inactive)
Oc1ccc(-c2ccccc2)cc1Cl	99.7% (active)
C=CCSc1nc2ccccc2c(=O)n1Cc1ccco1	-12.2% (inactive)
CCOC(=O)c1ccc(O)c(OC)c1	1.5% (inactive)
O=C(COc1ccc2ccccc2c1)NC1c2ccccc2Oc2ccccc21	17.4% (inactive)
O=S(=O)(c1ccccc1)n1cc(C[P+](c2ccccc2)(c2ccccc2)c2ccccc2)c2ccccc21	99.5% (active)
CC/C(=N\O)c1ccc2cc(Br)c3ccccc3c2c1	98.9% (active)
CCOC(=O)C(C)(C)Oc1ccc2c(=O)cc(-c3ccccc3)oc2c1	93% (active)
CC(O)c1c2ccccc2cc2ccccc12 (stereo not given)	39.3% (inactive)
CC(=O)OC1CCC2(C)C(CCC3C4=CCC(C5COC(=O)C5)C4(C)CCC32)C1 (stereo not given)	61.5% (inactive)
NC(C(=O)O)C1=CCCCCC1 (stereo not given)	13.8% (inactive)
